This excerpt belongs to a sample that is enriched for hits.
USP2a inhib: USP2a (human) protease inhibition | USP2a enzymatic assay, qHTS inhibition | Potency, µM (titrated, usually from 38.3 µM), actives largely listed as inhibitors | 60,000 tested, 0.1% active; also: nearly all actives have a fitted effect of over 60% in size
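USP2 core (20nM final) preincubated 30 min RT with compound, then Ub-PLA2 20nM and NBD C6-HPC 20uM final added; buffer 20mM Tris-HCl pH 8.0, 2mM CaCl2. Fluorescence Ex 460/Em 535 read at 0 and 2.5 h; normalized to NEM.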
ALOX15 inhib: 15-hLO (ALOX15) enzyme inhibition. AID 887. Potency, µM (top dose mostly 57.1 µM), hits mostly inhibitors. purified 15hLO-1, xylenol orange hydroperoxide absorbance. 74,000 tested, 1.4% active. P16050; also: nearly all actives have a fitted effect of over 55% in size
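40 nM 15hLO-1 + cpd, 15 min RT; start w/ 50 uM AA (final), 6 min RT; stop/detect w/ 200 uM XO + 300 uM Fe(II) in 50 mM H2SO4, 30 min; A573/A405. Buffer 25 mM Hepes pH 7.5, 0.01% Triton X-100. No-enzyme wells as negative control.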
15-hLO-2 inh: inhibitors of human 15-lipoxygenase 2 (ALOX15B); AID 881; 110,000 tested, 0.56% active; purified 15hLO-2, xylenol orange hydroperoxide absorbance; Potency, µM (top dose mostly 57.1 µM), most hits filed as inhibitors; also: nearly all actives have a fitted effect of over 60% in size
Target sequence (O15296 whole entry, looked up): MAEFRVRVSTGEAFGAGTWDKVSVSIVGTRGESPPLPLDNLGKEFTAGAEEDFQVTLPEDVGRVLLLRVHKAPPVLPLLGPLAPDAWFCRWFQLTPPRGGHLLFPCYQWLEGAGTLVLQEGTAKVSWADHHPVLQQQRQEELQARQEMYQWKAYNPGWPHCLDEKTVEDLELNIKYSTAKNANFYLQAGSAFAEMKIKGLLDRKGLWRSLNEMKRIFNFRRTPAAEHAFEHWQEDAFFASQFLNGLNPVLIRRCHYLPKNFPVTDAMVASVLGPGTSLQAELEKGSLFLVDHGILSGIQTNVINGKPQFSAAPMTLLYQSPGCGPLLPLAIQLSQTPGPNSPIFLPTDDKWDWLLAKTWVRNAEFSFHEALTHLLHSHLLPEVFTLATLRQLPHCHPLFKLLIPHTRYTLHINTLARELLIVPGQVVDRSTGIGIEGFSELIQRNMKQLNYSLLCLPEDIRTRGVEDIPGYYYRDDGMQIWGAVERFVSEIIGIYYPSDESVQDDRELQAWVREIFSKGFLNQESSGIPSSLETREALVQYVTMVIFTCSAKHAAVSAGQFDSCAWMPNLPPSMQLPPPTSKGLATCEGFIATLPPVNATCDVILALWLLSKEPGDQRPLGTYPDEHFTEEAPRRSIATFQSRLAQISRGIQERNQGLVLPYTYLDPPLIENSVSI
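Enzyme 50 nM, AA 45 uM, 25 mM Hepes pH 7.5 + 0.01% Triton X-100; cpd preinc 15 min RT, rxn 90 min RT; stop/detect with 200 uM XO + 300 uM Fe(II) in 50 mM H2SO4, 30 min; A573/A405.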
Casp1 inh: caspase-1 (human) inhibition, allosteric or competitive. Caspase-1 enzyme, Ac-WEHD-AFC fluorogenic rate. Potency, µM (titrated, usually from 57.5 µM), most hits filed as inhibitors. 75,000 tested, 0.03% active
Casp7 inh: caspase-7 (human) inhibition, allosteric or competitive; P55210; recombinant caspase-7, Ac-DEVD-AFC fluorescence rate; Potency, µM (titrated, usually from 57.5 µM), most hits filed as inhibitors; 75,000 tested, 0.02% active; AID 889; active = well fitted inhibition curve with a large enough effect in the main read-out, with a control signal flat, not every such curve was filed as active; inconclusive = small, poorly fitted or top-dose-only effect, or a change in a side signal
Numbers stand for hits; – = inactive; ? = inconclusive; · = not tested or not shown; [ ] = dose if it differs, or a comment. Unless noted, calls follow the shape of the dose curve; as a rule, active = well fitted curve in the direction sought with a large enough effect; inconclusive = small, poorly fitted or top-dose-only effect, or another doubt; inactive = no such curve, though single readings can be large; an effect the other way counts as inactive or inconclusive.

SMILES	USP2a inhib	ALOX15 inhib	15-hLO-2 inh	Casp1 inh	Casp7 inh
CC(=O)N1CCN(c2ccc(NC(=O)c3ccc(C)cc3)cc2)CC1	·	·	–	·	·
COc1ccccc1CNc1nc(-c2cccnc2)nc2ccccc12	?	25µM	–	–	–
CC1CCCC2(C1)NC(=S)c1c(sc3c1CCCC3)N2 (stereo not drawn)	·	·	13µM	·	·
O=C(OCC(=O)N1CCN(C(=O)c2ccco2)CC1)c1cc(-c2ccc(Cl)c(Cl)c2Cl)nc2ccccc12	·	·	–	·	·
O=C(c1ccco1)N1CCC2(CC1)CCN(c1ccncc1)CC2	–	–	–	–	–
Cc1cc2cc(CNC(=O)c3ccc4c(c3)OCO4)ccc2n1C	–	20µM	–[2.29 µM]	–	–
COc1cc2[nH]c(=S)n(CC3CCCO3)c(=O)c2cc1OC (stereo not drawn)	–	–	–	–	–
CC(=O)[C@@H]1CC[C@@H]2[C@@H]3C[C@H](C)C4=CC(=O)CC[C@@]4(C)[C@H]3[C@H](O)C[C@]21C	–	–	–	–	–
CCN(CCNS(=O)(=O)c1ccc2c(c1)oc(=O)n2C)c1ccccc1	·	–	–	–	–
Cn1c(=O)c(-c2ccccc2)nc2cnc(OCc3ccccc3)nc21	–	–	–	·	?
CCOC(=O)C1=C(C)Nc2ccc(C)cc2S1	·	·	4µM	·	·
O=C1C=CC2=C3c4cc(O)c(O)cc4CC3(O)COC2=C1O (stereo not drawn)	10µM	?	?	?	?
CCCCCCCC/C=C\CCCCCCCC(=O)N(CCO)CCO	·	1.26µM	–	–	–
C[C@@]12CCC(=O)C=C1CC[C@H]1[C@@H]2[C@@H](O)C[C@]2(C)[C@@H]1CC[C@@]2(O)C(=O)CO	·	–[11.4 µM]	–[11.4 µM]	–[11.5 µM]	–[11.5 µM]
CCC(c1nnnn1CC1CCCO1)N(CCN1CCOCC1)Cc1cc2cc(C)ccc2[nH]c1=O (stereo not drawn)	–	3.2µM	–	?	–
CCOc1ccc(-c2nc(=S)[nH][nH]2)cc1	–	25.1µM	?	–	–
Cc1nc(Nc2ccccc2)c2nc(-c3ccccc3)n(CCN3CCOCC3)c2n1	·	20µM	–	–	–
Cc1ccc2[nH]c(=O)c(C(c3nnnn3CC3CCCO3)N3CCCc4ccccc43)cc2c1 (stereo not drawn)	–	1.3µM	–	–	–
CC(=O)Nc1nc(C)c(-c2csc(Nc3cccc([N+](=O)[O-])c3)n2)s1	·	·	–	·	·
COC(=O)NC(c1cccc(F)c1)C(C(C)=O)C(=O)OC (stereo not drawn)	·	–[11.4 µM]	·	–[11.5 µM]	–[11.5 µM]
Cc1nn(-c2ccc(S(=O)(=O)O)cc2)c(O)c1N=Nc1ccc(-c2ccc(N=Nc3ccc4c(S(=O)(=O)O)cc(S(=O)(=O)O)c(N)c4c3O)c(O)c2)cc1O.[Cu].[Cu]	·	4µM	–[11.4 µM]	–[11.5 µM]	–[11.5 µM]
Cc1ccc2[nH]c(=O)c(C(c3nnnn3CC3CCCO3)N3CCc4ccccc4C3)cc2c1 (stereo not drawn)	·	–	–	?	–
Oc1ccc2c(c1)oc1cc(O)ccc12	–	13µM	–	–	–
O=C(O)c1cc(O)c2c(c1)[C@H]([C@H]1c3cc(C(=O)O)cc(O)c3C(=O)c3c(O[C@@H]4OC(CO)C(O)C(O)C4O)cccc31)c1cccc(O[C@@H]3OC(CO)C(O)C(O)C3O)c1C2=O (stereo partly drawn)	12.6µM	12.6µM	10µM	25.1µM	10µM
CCCCC#CC1C=CC(Oc2ccc(C(=O)OC)cc2)C(COC(=O)OCC)O1 (stereo not drawn)	·	–[11.4 µM]	·	–[11.5 µM]	–[11.5 µM]
SMILES	USP2a inhib	ALOX15 inhib	15-hLO-2 inh	Casp1 inh	Casp7 inh
CCN(CC)c1ccc(NS(=O)(=O)c2ccc3c(c2)oc(=O)n3C)c(C)c1	·	20µM	–	–	–
COc1ccc(/C=C/C(=O)NC(=S)NCCc2ccc(OC)c(OC)c2)cc1	·	·	–	·	·
CCN(CC)C(=O)CSc1nc2cc3c(cc2c(=O)n1Cc1ccc2c(c1)OCO2)OCO3	–	–	–	–	–
COC(=O)CCc1c(C)c(C(=O)c2ccco2)c2ccccn12	–	7.94µM	–	·	·
Cc1c(N2C(=O)c3ccc4c5c(ccc(c35)C2=O)CC4)c(=O)n(-c2ccccc2)n1C	–	25µM	?	–	–
Cc1nnc2ccc(N3CCN(C(=O)c4ccccc4)CC3)nn12	·	–	–	–	–
O=c1cc(-c2ccccc2Cl)oc2c(NS(=O)(=O)c3cc(Cl)cc(Cl)c3O)ccc(O)c12	·	·	16µM	·	·
COc1ccccc1/C=c1\sc2nc(-c3cccs3)nn2c1=O	–	–	·	–	–
CC(C)N(CCNC(=O)c1ccc(Cc2nc3ccccc3[nH]2)cc1)C(C)C	·	–	·	–	–
CSCCOC(=O)C1=C(C)Nc2ccc(C)cc2S1	·	·	5µM	·	·
CCCCCCCC/C=C\CCCCCCCC(=O)O	·	–	–	–	–
CCCCOCCOCCOCc1cc2c(cc1CCC)OCO2	·	–	–	–	–
Cc1nc2ccccc2c2oc(C(=O)N3CCN(C(=O)c4ccco4)CC3)cc12	·	–	–	–	–
C/C=C(/C(=C/C)c1ccc(O)cc1)c1ccc(O)cc1	–	25.1µM	15.8µM	–	–
O=C(O)CCc1c2ccc(=O)c(O)c-2oc2c(O)c(O)ccc12	·	3.2µM	?	–[11.5 µM]	–[11.5 µM]
CCOC(=O)c1c(NC(=O)CSc2nnc(-c3ccccc3)n2CC)sc(C(C)=O)c1C	?	–	–	–	–
O=C1c2ccccc2C(Cc2ccnc(F)c2)(Cc2ccnc(F)c2)c2ccccc21	·	?	–	–	–
CC(=O)N1CCN(c2ccc(NCc3ccccc3)cc2)CC1	–	7.9µM	?	–	–
O=C(NC1CCCC1)C(c1ccsc1)N(Cc1ccccc1)C(=O)Cc1cccs1 (stereo not drawn)	·	·	–	·	·
CCc1nnc(NC(=O)c2ccc(NS(=O)(=O)c3ccccc3)cc2)s1	–	–	·	–	–
Cc1ccc2nc(-c3ccc(N)cc3)sc2c1S(=O)(=O)O	·	–	–	·	?
S=c1[nH]nc(-c2cc(-c3ccco3)[nH]n2)n1-c1ccccc1	·	·	–	·	·
CC(=O)c1c(N2CCN(c3cccc(Cl)c3)CC2)nc(=S)n(-c2ccccc2)c1C	–	–	–	–	–
Clc1ccccc1OCc1nc(-c2ccc(Br)o2)no1	·	·	–	·	·
CN1CCN(c2nc3c(c(=O)n(C)c(=O)n3C)n2CCSc2nc3ccccc3s2)CC1	·	1.58µM	·	–	–
SMILES	USP2a inhib	ALOX15 inhib	15-hLO-2 inh	Casp1 inh	Casp7 inh
CN(C)c1ncc2ncc(=O)n(Cc3cccs3)c2n1	–	–	–	·	?
CCc1nnc(NS(=O)(=O)c2ccc(NC(=S)NC(=O)/C=C/c3ccc(C(C)C)cc3)cc2)s1	·	·	25.1µM	·	·
Cc1ccc(NCc2nc3ccccc3n2C)cc1	–	16µM	–	–	–
Oc1ccccc1CNc1nc2ccccc2n1CCN1CCCCC1	·	13µM	–	–	–
CCOC(=O)Cn1cc(C(=O)c2ccco2)c2ccccc21	–	–	–	–	–
C=CCn1c2ccccc2c2nnc(SCCCn3c(=O)[nH]c4ccccc43)nc21	–	16µM	–	–	–
Cc1[nH]c2ccccc2c1Cc1nnc(SCC(=O)NCc2ccco2)o1	·	12.6µM	–	·	?

High-throughput results from PubChem.
